Results published in PubChem BioAssay (Tox21).
Inconclusive results are not listed. Calls of active or inactive are those of the source. Calls follow the shape of the dose curve; as a rule, active = well fitted cell-killing curve with a large enough effect in the repeat runs; inconclusive = weak or mixed curves, or effect the other way; inactive = no such curve, though single readings can be large or run the other way.

assay: qHTS assay to identify small molecule antagonists of the retinoid-related orphan receptor gamma (ROR-gamma) signaling pathway - cell viability counter screen (AID 1159520); settings: Tet-on RORgamma CHO cells viability, ATP luminescence, 16 h; series mostly up to 92.4 µM; activity, negative = cytotoxicity: at the top concentration; also: nearly all actives have a fitted effect of over 50% in size
How it was run: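 Tet-on ROR gamma CHO cells were given compounds for 2 hr, then doxycycline hyclate at 1 uM final, and incubated 16 hr at 37 C. Viability was measured as ATP content by CellTiter-Glo luminescence.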
% is scaled to controls: 0 for no effect and ±100 for the full control effect.

| Structure (SMILES) | activity, negative = cytotoxicity |
| --- | --- |
| Cc1nc(C)c(C)nc1C | -15.4% (inactive) |
| Cc1cc(C)c(C)c(O)c1 | -1.41% (inactive) |
| Cc1ccc(S(=O)(=O)NC(=O)NC2CCCC2)cc1 | 2.65% [at 42.5 µM] (inactive) |
| OCCc1ccncc1 | -5.16% (inactive) |
| C=C(C)C(=O)OCCCCCCCCCCOC(=O)C(=C)C | -12.2% (inactive) |
| CCC1=C(C)CN(C(=O)NCCc2ccc(S(=O)(=O)NC(=O)NC3CCC(C)CC3)cc2)C1=O (centres undefined) | -1.85% [at 42.5 µM] (inactive) |
| Cc1ccc(Cl)c(OCC(O)CNC(C)(C)C)c1 (centres undefined) | 0.781% [at 42.5 µM] (inactive) |
| O=C(C1CCCCC1)N1CC(=O)N2CCCc3ccccc3C2C1 (centres undefined) | -1.19% [at 42.5 µM] (inactive) |
| N#CCCCC(C#N)CCC#N (centres undefined) | 1.29% (inactive) |
| C[C@H](CN1CCCC1)C(=O)c1ccc(C(F)(F)F)cc1 | 1.12% [at 42.5 µM] (inactive) |
| Clc1nc2ccccc2nc1Cl | -11% (inactive) |
| CC(C)NC(=O)c1ccccc1N | -16.2% (inactive) |
| CCCc1nc(C)c2c(=O)[nH]c(-c3cc(S(=O)(=O)N4CCN(CC)CC4)ccc3OCC)nn12 | -9.31% [at 42.5 µM] (inactive) |
| Cc1cccc(C)c1NC(=O)CN1CCCC1 | 1.38% [at 42.5 µM] (inactive) |
| CC(COc1ccccc1)NC(C)C(O)c1ccc(O)cc1 (centres undefined) | 0.328% [at 42.5 µM] (inactive) |
| NCCOCCOCCN | 2.94% (inactive) |
| C=CC(=O)OCCCCCCCCCC | 1.3% (inactive) |
| Nc1ccc(F)cc1F | 5.55% (inactive) |
| O=c1[nH]nc(-c2ccc([N+](=O)[O-])o2)o1 | 3.82% (inactive) |
| CCN(CC)CC(=O)OCC(=O)[C@@]1(O)CC[C@H]2[C@@H]3CCC4=CC(=O)CC[C@]4(C)[C@H]3[C@@H](O)C[C@@]21C | 2.96% [at 42.5 µM] (inactive) |

| Structure (SMILES) | activity, negative = cytotoxicity |
| --- | --- |
| CCOC(OCC)OCC | 2.9% (inactive) |
| Cc1ccc2ccccc2c1[N+](=O)[O-] | -1.96% (inactive) |
| C=CC(C)CCC=C(C)C (centres undefined) | 1.39% (inactive) |
| COC(=O)/C=C/C(C)=C\C=C\C(C)=C\C=C\C=C(C)\C=C\C=C(C)\C=C\C(=O)O | -9.69% (inactive) |
| CO[C@@H]1COCC[C@@H]1N[C@@H]1CC[C@@](C(=O)N2CCc3ncc(C(F)(F)F)cc3C2)(C(C)C)C1 | 2.7% (inactive) |
| CCCC(=O)OCc1ccccc1 | 9.3% (inactive) |
| c1ccc(CCNc2nc(-c3ccccc3)cs2)cc1 | -4.07% [at 42.5 µM] (inactive) |
| C[C@]12CCC(=O)C=C1[C@@H]1C[C@@H]1[C@H]1[C@@H]3[C@@H]4C[C@@H]4[C@@]4(CCC(=O)O4)[C@@]3(C)CC[C@@H]12 | -12.2% [at 42.5 µM] (inactive) |
| O=C(OC1C[C@H]2CC[C@@H](C1)[N+]21CCCC1)C(O)(c1ccccc1)c1ccccc1 (some centres undefined) | 5.64% [at 42.5 µM] (inactive) |
| N#Cc1ccc(CC(=O)c2cccc(C(F)(F)F)c2)cc1 | -5.79% (inactive) |
| CC(CC(C#N)(c1ccccc1)C(C)C)N(C)C (centres undefined) | 0.845% [at 42.5 µM] (inactive) |
| O=C(NC1CCN(CCc2c[nH]c3ccccc23)CC1)c1ccccc1 | -0.326% [at 42.5 µM] (inactive) |
| CCCCOC(=O)C(C)Oc1ccc(Oc2ccc(C(F)(F)F)cn2)cc1 (centres undefined) | -0.645% (inactive) |
| O=C(N[C@@H](Cc1ccccc1)[C@@H](O)C(=O)N1C[C@@H](O)[C@@H](O)C1)c1cc2cc(Cl)ccc2[nH]1 | -0.159% (inactive) |
| CC1(C)C(=O)NC(=O)N1CO | 5.9% (inactive) |
| CCOc1cc(OCC)c(C(C)=O)cc1OCC | 3.98% (inactive) |
| OCCOc1cccc(OCCO)c1 | 0.244% (inactive) |
| CC(C)=CCC/C(C)=C/C=N/O | -7.12% (inactive) |
| CC(=O)Nc1ccn(C2COC(COC(=O)c3ccccc3)O2)c(=O)n1 (centres undefined) | 4.23% [at 42.5 µM] (inactive) |
